Cruzain noTriton: blocks cruzain activity in detergent-free assay | purified cruzain, Z-FR-AMC fluorescence, no detergent | Potency, µM, for the others: max response, negative = inhibition, hits mostly inhibitors | P25779 | 200,000 tested, 2.3% active;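 further: plate controls were enzyme without inhibitor for no effect and buffer without enzyme for full effect; nearly all actives have a fitted effect of over 40% in size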
Target sequence (P25779 123-467 limits assumed): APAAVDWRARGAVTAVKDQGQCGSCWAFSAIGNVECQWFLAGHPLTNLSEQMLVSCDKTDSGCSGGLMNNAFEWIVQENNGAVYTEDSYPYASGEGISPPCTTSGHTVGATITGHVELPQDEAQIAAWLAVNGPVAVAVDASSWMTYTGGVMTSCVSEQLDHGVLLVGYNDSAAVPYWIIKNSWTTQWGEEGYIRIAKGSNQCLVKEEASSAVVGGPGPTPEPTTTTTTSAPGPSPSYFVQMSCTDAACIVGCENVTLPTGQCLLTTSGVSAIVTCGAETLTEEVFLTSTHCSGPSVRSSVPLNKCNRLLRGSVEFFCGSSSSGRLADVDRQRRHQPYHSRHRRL
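Detergent-free condition (0.00005% Triton X-100) in acetate buffer pH 5.5 with DTT. 1.5 nM enzyme and compound were pre-mixed 15 min, then 2 uM Z-FR-AMC substrate added; reaction progress from fluorescence change between first and third reads (60 s).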
Cruzain Triton: inhibitors of Trypanosoma cruzi cruzain with detergent | purified cruzain, Z-FR-AMC fluorescence, 0.01% Triton | Potency, µM, without a hit: max response, negative = inhibition, most hits filed as inhibitors | 200,000 tested, 0.43% active | AID 1478;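 further: plate controls were neutral wells for no effect and buffer without enzyme for full effect; nearly all actives have a fitted effect of over 40% in size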
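Z-FR-AMC hydrolysis (2 uM substrate) by cruzain (1.5 nM) monitored kinetically at ex 360/em 450 nm after 15 min room-temperature compound exposure; 0.01% Triton X-100, pH 5.5, 5 mM DTT.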
* hit, by the source's call; ? = inconclusive. Sampled rows, rich in hits. Any-hit rate of the full collection: about 2.5%. The call rests on the fitted dose curve; in most records, active means well fitted curve in the direction sought with a large enough effect; inconclusive means small, poorly fitted or top-dose-only effect, or another doubt; inactive means no such curve, though single readings can be large; an effect the other way counts as inactive or inconclusive. Potency means the concentration at half of the fitted maximal effect.

SMILES	Cruzain noTriton	Cruzain Triton
COC(=O)c1cccc(NC(=O)c2cc3sccc3n2C)c1	25.1µM*	-17.4%
O=C(Nc1nc2c(s1)CCCC2)c1ccc(S(=O)(=O)N2CCCc3ccccc32)cc1	?	-1.6%
Cc1ccc(CNC(=O)c2cc3c(s2)-c2ccc(Cl)cc2SC3)cc1	12.6µM*	-2.3%
CCOc1ccc(C(=O)OCc2cc(=O)n3cc(C)sc3n2)cc1	1.0%	-2.0%
CC1CCN(C(=O)CN2CCSc3ccccc32)CC1	-3.5%	-1.3%
Cc1ccc(-c2nc(S(=O)(=O)c3ccc(C)cc3)c(SCC(=O)c3ccccc3)o2)cc1	15.8µM*	-5.3%
O=C(NCc1cccc(Cl)c1)c1c2c(nc3ccccc13)C(=O)N(C1CCCCC1)C2	2.9%	-0.2%
CCn1c(SCc2ccccc2C)nc(=O)c2c(C(=O)OC)cc(C3CC3)nc21	-22.6%	-4.7%
O=C(Oc1ccc(/C=N/NC(=O)c2ccccc2O)cc1)c1ccccc1	-18.2%	-9.6%
O=C(CSc1nnc2c(n1)[nH]c1ccccc12)Nc1ccc2c(c1)OCO2	25.1µM*	-6.0%
Cc1ccc(CO/N=C\Cc2snc(Sc3ncc(C(F)(F)F)cc3Cl)c2C#N)cc1	3.98µM*	-7.6%
Cc1ccc(OCCn2cc(/C=C3\C(=O)NN(c4ccccc4)C3=O)c3ccccc32)cc1	10µM*	-7.0%
O=C1CS(=O)(=O)C2(C(=O)Nc3ccccc32)N1c1cccc(Cl)c1 (configuration not stated)	-24.8%	-3.2%
Cc1cn2c(=O)cc(COc3ccc(NC(=O)c4cccc(F)c4)cc3)nc2s1	10.2%	0.6%
Cc1csc(/N=C/c2ccc([N+](=O)[O-])cc2)n1	20µM*	0.6%
COc1ccc(NC(=O)CCS(=O)(=O)c2cc3c(cc2C)NC(=O)CO3)cc1Cl	3.8%	2.7%
O=C(c1ccccc1)c1ccc(OCCCN2CCCCC2)cc1	6.8%	3.9%
CCOC(=O)c1c(C)oc2nc(C)nc(NCc3ccc(OC)cc3)c12	-3.5%	0.5%
Cc1ccc(N2C(=O)CS(=O)(=O)C23C(=O)N(Cc2ccc(Cl)cc2)c2ccccc23)cc1C (configuration not stated)	12.6µM*	-2.7%
Cc1sc(NC(=O)COc2ccccc2)c(C#N)c1-c1ccccc1	-17.8%	?
Brc1cccc(OCCCCN2CCCCC2)c1	-6.1%	-2.0%
CCn1c(C)c(C)c2cc(C(=O)NCCCN3CCCCC3C)ccc21 (configuration not stated)	-1.6%	7.4%
CCN(CC)CCNC(=O)C(=O)NCC(c1cccnc1)N1CCN(c2ccc(F)cc2)CC1 (configuration not stated)	-15.5%	-1.7%
Cc1ccccc1-c1noc(-c2cccnc2N(C)Cc2ccc(Cl)cc2)n1	-0.9%	-3.6%
O=S(=O)(c1ccccc1)N1CCC[C@@]2(CCN(Cc3cc(C(F)(F)F)cc(C(F)(F)F)c3)C2)C1	-2.5%	-4.0%
SMILES	Cruzain noTriton	Cruzain Triton
COc1ccc(CNC(=O)Cc2c(C)c3ccc(O)cc3oc2=O)cc1	25.1µM*	-22.8%
Cc1cc(NC(=O)COC(=O)c2oc3c(Cl)cccc3c2C)no1	12.6µM*	4.1%
Cc1ccc(NC(=O)c2c(C)cc(C)nc2SCC(=O)Nc2ccc(Br)cc2)cc1	-20.4%	-5.1%
COc1ccccc1[C@H]1C(c2cccc(C)c2)=NN(c2ccccc2)[C@@H]1CO	17.8µM*	3.0%
CCOc1ccc(C2CC(=O)Nc3nc(SCc4ccccc4C)[nH]c(=O)c32)cc1OC (configuration not stated)	?	-1.8%
O=C(Nc1ccc(Cl)c(C(F)(F)F)c1)C(Cc1ccccc1)NS(=O)(=O)c1ccc(Br)s1 (configuration not stated)	3.98µM*	-0.3%
Cc1ccc2nc(N3CCN(c4ccccc4)CC3)c3nnnn3c2c1	-1.9%	-0.3%
CCOc1ccc(C2C(C#N)=C(N)Oc3c2c(=O)oc2ccccc32)cc1 (configuration not stated)	-15.8%	-5.0%
CCn1c(CSc2nnc(C)n2-c2ccccc2)nc2cc(S(=O)(=O)N(C)C)ccc21	4.7%	6.0%
CC(=O)N1CC=C2C(C#N)=C(N)C(C#N)(C#N)C(CCc3ccccc3)C2C1 (configuration not stated)	7.0%	-4.3%
CC(C)c1ccc(NC(=O)C(Cc2ccccc2)n2cccc2)cc1 (configuration not stated)	0.6%	-8.5%
Cc1sc(NC(=O)/C=C/C(=O)O)c(C(N)=O)c1-c1ccc(C(C)(C)C)cc1	-1.9%	-8.5%
CCNc1sc(C(=O)c2cccs2)c(N)c1-c1nc2ccccc2s1	7.94µM*	2.6%
O=C1C2C3C=CC(C3=C(c3ccccc3)c3ccccc3)C2C(=O)N1CCO (configuration not stated)	?	-8.4%
Cc1ccc2c(c1)C(c1ccc([N+](=O)[O-])cc1)=NNC(c1ccc(Br)cc1)=N2	?	-0.3%
Cc1ccc(NC(=O)c2oc3ccccc3c2NC(=O)Cc2ccccc2)cc1	-23.9%	-7.6%
O=C(Nc1ccc(Cl)cc1)Nc1ccc2c(c1)N1CCN=C1S2	31.6µM*	?
CSc1ccc(CCNC(=O)c2ccc3c(c2)c(C)c(C)n3Cc2ccc(F)cc2)cc1	15.8µM*	1.7%
Cc1ccc(-c2cc(-c3ccccc3)c3c(N)c(S(C)(=O)=O)sc3n2)cc1	?	-7.7%
CCOc1ccc(CCNC(=O)C2CCN(c3nnc(-n4cccc4)s3)CC2)cc1	15.8µM*	-1.2%
COc1ccc(Cl)cc1NC(=O)Cn1cc2c(n1)CCC(C)C2 (configuration not stated)	-11.2%	-9.6%
O=C(Cn1c(=O)n(Cc2nc(-c3ccccc3)no2)c(=O)c2cc3c(cc21)OCO3)Nc1ccc(Cl)cc1	10µM*	-3.9%
CCOc1ccccc1CNC(=O)c1cc(-c2ccc(C)c(C)c2)nc2ccccc12	-2.9%	1.6%
O=C(Nc1ccc2oc(=O)ccc2c1)c1cc2ccccc2o1	-28.7%	-2.9%
O=C(N1CCOCC1)C12CCC3CC(CC(C3)C1)C2	-2.2%	3.7%
SMILES	Cruzain noTriton	Cruzain Triton
CCOC(=O)N1CCN(Cc2ccccn2)CC1	-4.0%	-1.2%
COc1ccc(Cl)cc1NC(=O)Cn1nnc2sc3c(c2c1=O)CCC(C(C)(C)C)C3 (configuration not stated)	5.7%	-0.4%
COc1cc(NC(=S)NC(=O)c2ccccc2C)ccc1NC(=O)c1cccs1	-21.1%	0.6%
O=C(CSc1ccccc1)Nc1nc2ccccc2[nH]1	-2.7%	-7.2%
CC(=NCC(=O)O)c1ccccc1	8.8%	-1.2%
Cc1ccc(-c2cc(-c3ccccc3O)nc(N/N=C/c3cccnc3)n2)cc1	25.1µM*	3.0%
COC(=O)c1ccc(NC(=O)C(C)Sc2nc(=O)cc(N)n2CCc2ccccc2)cc1 (configuration not stated)	10.8%	-12.7%
O=C(Nc1ccc2oc(-c3ccc4ccccc4c3)nc2c1)c1cc(Cl)ccc1Cl	5.01µM*	-1.0%
Cc1cc(-n2c(C)nc3ccccc3c2=O)ccc1NC(=O)c1cccc([N+](=O)[O-])c1C	-0.7%	-0.4%
COc1ccc(CNC(=O)CCc2nc3cccnc3n2Cc2ccccc2)cc1	-12.6%	4.5%
CCn1cc2nc(SCC(=O)Nc3ccc(OC)cc3OC)n(Cc3ccc(Cl)cc3)c(=O)c2n1	?	-4.0%
Oc1ccc2ccccc2c1/C=N/n1cnnc1	-18.3%	-10.9%
COc1ccc(CNC(=O)c2ccc3c(c2)N(C)C(=O)C2CCCCN32)cc1OC (configuration not stated)	-6.2%	-3.7%

Bioassay records deposited in PubChem BioAssay by National Center for Advancing Translational Sciences (NCATS).
